# Hit rate of the full screen: of about 5,500 compounds, about 2,000 (36%) were called active. About 18% were inconclusive and are not listed. This is one part of the list. Unmarked numbers belong to inactive results. Cut-off read from the data, not from the text of the source: active = normalized growth mostly below about 0.91 (no sharp cut-off); inconclusive = no clear call, values can overlap the other calls; inactive = mostly above about 0.92.
# Assay: chemical genetic growth profiling, strain panel (AID 1159580);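 note: tested at 20 µM; growth read once vehicle control cultures reached saturation at 30 °C; 1 = growth at the plate median or of vehicle wells; lower values mean less growth of the strain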
# Settings: growth OD
compound,measurement,setting,value
COc1ccc2c(c1)CCC1C2CC[C@@]2(C)C1CC[C@@H]2O (some centres not stated),normalized growth,"S. cerevisiae deletion strains, locus YJR075W, strain HOC1, hits give low values",0.705 (active)
same,normalized growth,"S. cerevisiae deletion strains, locus YKL009W, strain mrt4, hits give low values",0.685 (active)
same,normalized growth,"S. cerevisiae deletion strains, locus YKL068W, hits give low values",0.944
same,normalized growth,"S. cerevisiae deletion strains, locus YKL085W, strain MDH1 (second series), hits give low values",0.853 (active)
same,normalized growth,"S. cerevisiae deletion strains, locus YKL085W, strain MDH1, hits give low values",0.853 (active)
same,normalized growth,"S. cerevisiae deletion strains, locus YKL160W, strain elf1, hits give low values",0.829 (active)
same,normalized growth,"S. cerevisiae deletion strains, locus YKL190W, strain CNB1, hits give low values",0.843 (active)
same,normalized growth,"S. cerevisiae deletion strains, locus YKR001C, strain vps1, hits give low values",0.359 (active)
same,normalized growth,"S. cerevisiae deletion strains, locus YKR026C, strain gcn3, hits give low values",0.969
same,normalized growth,"S. cerevisiae deletion strains, locus YKR091W, strain srl3, hits give low values",0.968
same,normalized growth,"S. cerevisiae deletion strains, locus YLL001W, strain dnm1, hits give low values",0.838 (active)
same,normalized growth,"S. cerevisiae deletion strains, locus YLL026W, hits give low values",0.902 (active)
same,normalized growth,"S. cerevisiae deletion strains, locus YLL041C, strain sdh2, hits give low values",0.973
same,normalized growth,"S. cerevisiae deletion strains, locus YLR027C, strain aat2, hits give low values",0.816 (active)
same,normalized growth,"S. cerevisiae deletion strains, locus YLR039C, strain RIC1, hits give low values",0.351 (active)
same,normalized growth,"S. cerevisiae deletion strains, locus YLR058C, strain SHM2, hits give low values",0.879 (active)
same,normalized growth,"S. cerevisiae deletion strains, locus YLR102C, strain apc9, hits give low values",0.951
same,normalized growth,"S. cerevisiae deletion strains, locus YLR113W, strain HOG1, hits give low values",0.816 (active)
same,normalized growth,"S. cerevisiae deletion strains, locus YLR221C, strain rsa3, hits give low values",0.808 (active)
same,normalized growth,"S. cerevisiae deletion strains, locus YLR258W, strain gsy2, hits give low values",0.892 (active)
same,normalized growth,"S. cerevisiae deletion strains, locus YLR262C, strain YPT6 (second series), hits give low values",0.505 (active)
same,normalized growth,"S. cerevisiae deletion strains, locus YLR262C, strain YPT6, hits give low values",0.293 (active)
same,normalized growth,"S. cerevisiae deletion strains, locus YLR268W, strain sec22, hits give low values",0.818 (active)
same,normalized growth,"S. cerevisiae deletion strains, locus YLR320W, strain mms22, hits give low values",0.722 (active)
same,normalized growth,"S. cerevisiae deletion strains, locus YLR330W, strain CHS5, hits give low values",0.748 (active)
same,normalized growth,"S. cerevisiae deletion strains, locus YLR342W, strain FKS1 (second series), hits give low values",0.398 (active)
same,normalized growth,"S. cerevisiae deletion strains, locus YLR342W, strain FKS1, hits give low values",0.781 (active)
same,normalized growth,"S. cerevisiae deletion strains, locus YLR357W, strain rsc2, hits give low values",0.852 (active)
same,normalized growth,"S. cerevisiae deletion strains, locus YLR370C, strain arc18, hits give low values",0.959
same,normalized growth,"S. cerevisiae deletion strains, locus YLR371W, strain rom2, hits give low values",0.925
same,normalized growth,"S. cerevisiae deletion strains, locus YLR384C, strain iki3, hits give low values",1.02
same,normalized growth,"S. cerevisiae deletion strains, locus YLR418C, strain cdc73, hits give low values",0.381 (active)
same,normalized growth,"S. cerevisiae deletion strains, locus YML016C, strain PPZ1, hits give low values",0.977
same,normalized growth,"S. cerevisiae deletion strains, locus YML032C, strain rad52, hits give low values",0.696 (active)
same,normalized growth,"S. cerevisiae deletion strains, locus YML120C, strain ndi1, hits give low values",0.896 (active)
same,normalized growth,"S. cerevisiae deletion strains, locus YML124C, strain tub3, hits give low values",0.934
same,normalized growth,"S. cerevisiae deletion strains, locus YMR058W, strain fet3, hits give low values",0.872 (active)
same,normalized growth,"S. cerevisiae deletion strains, locus YMR078C, strain ctf18, hits give low values",0.867 (active)
same,normalized growth,"S. cerevisiae deletion strains, locus YMR125W, strain sto1, hits give low values",0.938
same,normalized growth,"S. cerevisiae deletion strains, locus YMR129W, hits give low values",0.961
same,normalized growth,"S. cerevisiae deletion strains, locus YMR205C, strain PFK2, hits give low values",0.697 (active)
same,normalized growth,"S. cerevisiae deletion strains, locus YMR223W, strain ubp8, hits give low values",0.728 (active)
same,normalized growth,"S. cerevisiae deletion strains, locus YMR231W, strain pep5, hits give low values",0.963
same,normalized growth,"S. cerevisiae deletion strains, locus YMR263W, strain SAP30, hits give low values",0.785 (active)
same,normalized growth,"S. cerevisiae deletion strains, locus YMR307W, strain GAS1, hits give low values",0.237 (active)
same,normalized growth,"S. cerevisiae deletion strains, locus YNL067W, strain RPL9B, hits give low values",0.791 (active)
same,normalized growth,"S. cerevisiae deletion strains, locus YNL071W, strain lat1, hits give low values",0.468 (active)
same,normalized growth,"S. cerevisiae deletion strains, locus YNL128W, strain TEP1, hits give low values",0.78 (active)
same,normalized growth,"S. cerevisiae deletion strains, locus YNL153C, strain GIM3, hits give low values",0.838 (active)
same,normalized growth,"S. cerevisiae deletion strains, locus YNL183C, strain NPR1, hits give low values",0.838
same,normalized growth,"S. cerevisiae deletion strains, locus YNL209W, strain ssb2, hits give low values",0.934
same,normalized growth,"S. cerevisiae deletion strains, locus YNL233W, strain BNI4, hits give low values",0.584 (active)
same,normalized growth,"S. cerevisiae deletion strains, locus YNL248C, strain rpa49, hits give low values",0.915
same,normalized growth,"S. cerevisiae deletion strains, locus YNL250W, strain rad50, hits give low values",0.85 (active)
same,normalized growth,"S. cerevisiae deletion strains, locus YNL271C, strain bni1, hits give low values",0.8 (active)
same,normalized growth,"S. cerevisiae deletion strains, locus YNL298W, strain CLA4, hits give low values",0.548 (active)
same,normalized growth,"S. cerevisiae deletion strains, locus YNL307C, strain MCK1, hits give low values",0.266 (active)
same,normalized growth,"S. cerevisiae deletion strains, locus YNL322C, strain KRE1 (second series), hits give low values",0.907
same,normalized growth,"S. cerevisiae deletion strains, locus YNL322C, strain KRE1, hits give low values",0.87 (active)
same,normalized growth,"S. cerevisiae deletion strains, locus YNR049C, strain mso1, hits give low values",0.984
same,normalized growth,"S. cerevisiae deletion strains, locus YNR052C, strain pop2, hits give low values",0.738 (active)
same,normalized growth,"S. cerevisiae deletion strains, locus YOL006C, strain TOP1, hits give low values",0.477 (active)
same,normalized growth,"S. cerevisiae deletion strains, locus YOL012C, strain htz1",1.54
same,normalized growth,"S. cerevisiae deletion strains, locus YOL147C, strain pex11, hits give low values",0.695 (active)
same,normalized growth,"S. cerevisiae deletion strains, locus YOR001W, strain rrp6, hits give low values",0.893
same,normalized growth,"S. cerevisiae deletion strains, locus YOR061W, strain CKA2, hits give low values",0.965
same,normalized growth,"S. cerevisiae deletion strains, locus YOR069W, strain VPS5, hits give low values",0.968
same,normalized growth,"S. cerevisiae deletion strains, locus YOR070C, strain gyp1, hits give low values",0.873 (active)
same,normalized growth,"S. cerevisiae deletion strains, locus YOR080W, strain dia2, hits give low values",0.98
same,normalized growth,"S. cerevisiae deletion strains, locus YOR083W, strain WHI5, hits give low values",0.825 (active)
same,normalized growth,"S. cerevisiae deletion strains, locus YOR106W, strain vam3, hits give low values",0.738 (active)
same,normalized growth,"S. cerevisiae deletion strains, locus YOR136W, strain idh2, hits give low values",0.853 (active)
same,normalized growth,"S. cerevisiae deletion strains, locus YOR144C, strain elg1, hits give low values",0.898 (active)
same,normalized growth,"S. cerevisiae deletion strains, locus YOR184W, strain ser1, hits give low values",0.458 (active)
same,normalized growth,"S. cerevisiae deletion strains, locus YOR231W, strain MKK1, hits give low values",0.883
same,normalized growth,"S. cerevisiae deletion strains, locus YOR265W, strain rbl2, hits give low values",0.912 (active)
same,normalized growth,"S. cerevisiae deletion strains, locus YOR270C, strain vph1, hits give low values",1.01
same,normalized growth,"S. cerevisiae deletion strains, locus YOR290C, strain snf2, hits give low values",0.761 (active)
same,normalized growth,"S. cerevisiae deletion strains, locus YOR316C, strain cot1, hits give low values",0.85 (active)
same,normalized growth,"S. cerevisiae deletion strains, locus YPL051W, strain arl3, hits give low values",0.83 (active)
same,normalized growth,"S. cerevisiae deletion strains, locus YPL055C, strain LGE1, hits give low values",0.53 (active)
same,normalized growth,"S. cerevisiae deletion strains, locus YPL078C, strain atp4, hits give low values",0.791 (active)
same,normalized growth,"S. cerevisiae deletion strains, locus YPL106C, strain sse1, hits give low values",0.837 (active)
same,normalized growth,"S. cerevisiae deletion strains, locus YPL240C, strain hsp82, hits give low values",0.892 (active)
same,normalized growth,"S. cerevisiae deletion strains, locus YPL241C, strain CIN2, hits give low values",0.893 (active)
same,normalized growth,"S. cerevisiae deletion strains, locus YPL256C, strain CLN2, hits give low values",0.878
same,normalized growth,"S. cerevisiae deletion strains, locus YPR119W, strain clb2, hits give low values",0.917 (active)
same,normalized growth,"S. cerevisiae deletion strains, locus YPR141C, strain kar3, hits give low values",0.967
same,normalized growth,"S. cerevisiae deletion strains, locus YPR163C, strain tif3, hits give low values",0.657 (active)
same,normalized growth,"S. cerevisiae deletion strains, locus YPR167C, strain met16, hits give low values",0.85 (active)
same,normalized growth,"S. cerevisiae deletion strains, strain wtn01, hits give low values",0.731 (active)
same,normalized growth,"S. cerevisiae strains, strain wild type, hits give low values",0.785 (active)

# Reference: PubChem BioAssay AID1159580 (chemical genetic matrix, 2015)
